PubChem BioAssay (NCATS)
Results filed as inconclusive are left out. Activity calls are given as the source filed them. Calls follow the shape of the dose curve; as a rule, active = well fitted inhibition curve with a large enough effect; inconclusive = small, poorly fitted or top-dose-only effect; inactive = flat fitted curve, though single readings scatter.

Key:
JCK = assay: qHTS profiling for inhibitors of Plasmodium falciparum proliferation (AID 504749);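 also: 0% = DMSO vehicle and full inhibition = artemisinin control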; settings: P. falciparum in erythrocytes, SYBR Green DNA, 72 h; series mostly up to 28.7 µM
Summary of the method: (§1)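 Parasite proliferation within erythrocytes, 72 h exposure. Endpoint: SYBR Green I fluorescence after overnight lysis at room temperature. Controls: 0.29 uM artemisinin, DMSO.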

N140 = assay: as above; settings: P. falciparum in erythrocytes, SYBR Green DNA, 72 h; series mostly up to 28.7 µM
Summary of the method: as §1

P93_24 = assay: as above; settings: P. falciparum in erythrocytes, SYBR Green DNA, 72 h; series mostly up to 28.7 µM
Summary of the method: as §1

P94_40 = assay: as above; settings: P. falciparum in erythrocytes, SYBR Green DNA, 72 h; series mostly up to 28.7 µM
Summary of the method: as §1

PAD = assay: as above; settings: P. falciparum in erythrocytes, SYBR Green DNA, 72 h; series mostly up to 28.7 µM
Summary of the method: as §1

PC15 = assay: as above; settings: P. falciparum in erythrocytes, SYBR Green DNA, 72 h; series mostly up to 28.7 µM
Summary of the method: as §1

PC26 = assay: as above; settings: P. falciparum in erythrocytes, SYBR Green DNA, 72 h; series mostly up to 28.7 µM
Summary of the method: as §1

PC49 = assay: as above; settings: P. falciparum in erythrocytes, SYBR Green DNA, 72 h; series mostly up to 28.7 µM
Summary of the method: as §1

SC27B = assay: as above; settings: P. falciparum in erythrocytes, SYBR Green DNA, 72 h; series mostly up to 28.7 µM
Summary of the method: as §1

TAB109 = assay: as above; settings: P. falciparum in erythrocytes, SYBR Green DNA, 72 h; series mostly up to 28.7 µM
Summary of the method: as §1

TAB113 = assay: as above; settings: P. falciparum in erythrocytes, SYBR Green DNA, 72 h; series mostly up to 28.7 µM
Summary of the method: as §1

TAB165 = assay: as above; settings: P. falciparum in erythrocytes, SYBR Green DNA, 72 h; series mostly up to 28.7 µM
Summary of the method: as §1

W2 = assay: as above; settings: P. falciparum in erythrocytes, SYBR Green DNA, 72 h; series mostly up to 28.7 µM
Summary of the method: as §1

CRL-7250 = normal cell line; assay: Cytotoxic Profiling of Annotated Libraries Using Quantitative High-Throughput Screening (AID 1296008); settings: Five cell lines viability, CellTiter-Glo ATP luminescence, 48-72 h; active compounds read low; as to max response: % is scaled to controls: 0 for no effect and ±100 for the full control effect
Summary of the method: (§2)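 Compounds were pin-transferred onto cells and incubated 48 or 72 hr at 37 degree Celsius, 95% humidity. CellTiter-Glo was added, plates sat 10 min at room temperature, then ATP-coupled luminescence was imaged as the viability read-out.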

HEK293 = assay: as above; settings: Five cell lines viability, CellTiter-Glo ATP luminescence, 48-72 h; active compounds read low
Summary of the method: as §2

HaCat = assay: as above; settings: Five cell lines viability, CellTiter-Glo ATP luminescence, 48-72 h; active compounds read low
Summary of the method: as §2

KB-3-1 = assay: as above; settings: Five cell lines viability, CellTiter-Glo ATP luminescence, 48-72 h, active compounds read low
Summary of the method: as §2

NIH3T3 = assay: as above; settings: Five cell lines viability, CellTiter-Glo ATP luminescence, 48-72 h; active compounds read low
Summary of the method: as §2
Also: nearly all actives have a fitted effect of over 60% in size.

NC(=O)NS(=O)(=O)c1ccc(N)cc1
inactive: Potency (JCK) | Potency (N140) | Potency (P93_24) | Potency (P94_40) | Potency (PAD) | Potency (PC15) | Potency (PC26) | Potency (PC49) | Potency (SC27B) | Potency (TAB109) | Potency (TAB113) | Potency (TAB165) | Potency (W2) | max response (CRL-7250) -2.79% | max response (HEK293) -4.98% | max response (HaCat) 2.87% | max response (KB-3-1) 0.448% | outcome (NIH3T3)

CCCCC1(COC(=O)CCC(=O)O)C(=O)N(c2ccccc2)N(c2ccccc2)C1=O
inactive: Potency (JCK) | Potency (N140) | Potency (P93_24) | Potency (P94_40) | Potency (PAD) | Potency (PC15) | Potency (PC26) | Potency (PC49) | Potency (SC27B) | Potency (TAB109) | Potency (TAB113) | Potency (TAB165) | Potency (W2) | outcome (CRL-7250) | max response (HEK293) -6.41% | max response (HaCat) -4.26% | max response (KB-3-1) 2.02% | outcome (NIH3T3)

O=C(O)CNC(=O)c1ccccc1I
inactive: Potency (JCK) | Potency (N140) | Potency (P93_24) | Potency (P94_40) | Potency (PAD) | Potency (PC15) | Potency (PC26) | Potency (PC49) | Potency (SC27B) | Potency (TAB109) | Potency (TAB113) | Potency (TAB165) | Potency (W2) | max response (CRL-7250) 4.72% | max response (HEK293) -1.69% | max response (HaCat) -16.3% | max response (KB-3-1) 7.37% | outcome (NIH3T3)

CCN(CC)CCc1nc(-c2ccccc2)no1
inactive: Potency (JCK) | Potency (N140) | Potency (P93_24) | Potency (P94_40) | Potency (PAD) | Potency (PC15) | Potency (PC26) | Potency (PC49) | Potency (SC27B) | Potency (TAB109) | Potency (TAB113) | Potency (TAB165) | Potency (W2) | max response (CRL-7250) 3.52% | max response (HEK293) -5.93% | max response (HaCat) 4.68% | max response (KB-3-1) 7.98% | max response (NIH3T3) 1.98%

NC(=O)CCCCC1CCSS1 (stereo not drawn)
inactive: Potency (JCK) | Potency (N140) | Potency (PC15) | Potency (PC49) | Potency (SC27B) | Potency (TAB109) | Potency (TAB113) | Potency (W2) | max response (CRL-7250) -9.01% | max response (HEK293) 2.03% | max response (HaCat) -1.45% | max response (KB-3-1) -12.5% | max response (NIH3T3) -6.71%

Nc1ccc(C(=O)Oc2ccccc2)c(O)c1
inactive: Potency (JCK) | Potency (N140) | Potency (P93_24) | Potency (P94_40) | Potency (PAD) | Potency (PC15) | Potency (PC26) | Potency (PC49) | Potency (SC27B) | Potency (TAB109) | Potency (TAB113) | Potency (TAB165) | Potency (W2) | max response (CRL-7250) 2.06% | max response (HEK293) 0.228% | max response (HaCat) -1.24% | max response (KB-3-1) -4.49% | outcome (NIH3T3)

Cc1c(I)c(=O)n(-c2ccccc2)n1C
inactive: Potency (JCK) | Potency (N140) | Potency (P93_24) | Potency (P94_40) | Potency (PAD) | Potency (PC15) | Potency (PC26) | Potency (PC49) | Potency (SC27B) | Potency (TAB109) | Potency (TAB113) | Potency (TAB165) | Potency (W2) | max response (CRL-7250) 1.27% | max response (HEK293) -2.1% | max response (HaCat) -20.9% | max response (KB-3-1) 2.22% | outcome (NIH3T3)

Nc1ncnc(Nc2ccccc2)n1
inactive: Potency (JCK) | Potency (N140) | Potency (P93_24) | Potency (P94_40) | Potency (PAD) | Potency (PC15) | Potency (PC26) | Potency (PC49) | Potency (SC27B) | Potency (TAB109) | Potency (TAB113) | Potency (TAB165) | Potency (W2) | max response (CRL-7250) -1.48% | max response (HEK293) -7.91% | max response (HaCat) 0.531% | max response (KB-3-1) 3.24% | outcome (NIH3T3)

CCCCCC(C)N (stereo not drawn)
inactive: Potency (JCK) | Potency (PC15) | Potency (PC26) | Potency (PC49) | Potency (SC27B) | Potency (TAB113) | Potency (TAB165) | max response (CRL-7250) -6.66% | max response (HEK293) -4.16% | max response (HaCat) -0.897% | max response (KB-3-1) -3.94% | max response (NIH3T3) 3.25%

CCCCCCCCCCCCCCCCCCO
inactive: Potency (JCK) | Potency (N140) | Potency (P93_24) | Potency (P94_40) | Potency (PAD) | Potency (PC15) | Potency (PC26) | Potency (PC49) | Potency (SC27B) | Potency (TAB109) | Potency (TAB113) | Potency (TAB165) | Potency (W2) | max response (CRL-7250) 0.886% | max response (HEK293) -5.18% | max response (HaCat) -4.21% | max response (KB-3-1) 12.1% | outcome (NIH3T3)

O=C(OOC(=O)c1ccccc1)c1ccccc1
inactive: Potency (JCK) | Potency (N140) | Potency (P93_24) | Potency (P94_40) | Potency (PAD) | Potency (PC15) | Potency (PC26) | Potency (PC49) | Potency (SC27B) | Potency (TAB109) | Potency (TAB113) | Potency (TAB165) | Potency (W2) | outcome (CRL-7250) | max response (HEK293) 2.9% | max response (HaCat) -8.52% | max response (KB-3-1) -3.15% | outcome (NIH3T3)

CC(C)(C)C(=O)OCOC(=O)[C@@H]1N2C(=O)[C@@H](NC(=O)[C@H](N)c3ccccc3)[C@H]2SC1(C)C
inactive: Potency (JCK) | Potency (N140) | Potency (P93_24) | Potency (P94_40) | Potency (PAD) | Potency (PC15) | Potency (PC26) | Potency (PC49) | Potency (SC27B) | Potency (TAB109) | Potency (TAB113) | Potency (TAB165) | Potency (W2) | max response (CRL-7250) -7.59% | max response (HEK293) -3.05% | max response (HaCat) -3.68% | max response (KB-3-1) -7.55% | max response (NIH3T3) -5.28%

CCOC(N)=O
inactive: Potency (JCK) | Potency (N140) | Potency (P93_24) | Potency (P94_40) | Potency (PAD) | Potency (PC15) | Potency (PC26) | Potency (PC49) | Potency (SC27B) | Potency (TAB109) | Potency (TAB113) | Potency (TAB165) | Potency (W2) | max response (CRL-7250) 1.79% | max response (HEK293) -1.46% | max response (HaCat) -12.1% | max response (KB-3-1) -7.14% | outcome (NIH3T3)
